The values that follow come from PubChem BioAssay (NCI).

Holding throughout (assay): NCI-60 one-dose screen, 48 h (100 = growth as untreated, 0 = no growth, -100 = all killed)
Assay [1] concerns UACC-62 melanoma. The conditions noted are these: 10 µM unless noted.
Assay [2] relates to TK-10 renal. As to conditions: 10 µM unless noted.
Assay [3] relates to MCF7 breast. As to conditions: 10 µM unless noted.
Assay [4] concerns HL-60(TB) leukemia. As to conditions: 10 µM unless noted.
The test system of assay [5] is NCI-H226 lung. As to conditions: 10 µM unless noted.
In assay [6] the test system is NCI-H460 lung. The conditions noted are these: 10 µM unless noted.
Assay [7] deals with 786-0 renal. As to conditions: 10 µM unless noted.
Assay [8] concerns MDA-MB-231 breast. As to conditions: 10 µM unless noted.
For assay [9], the system named is SF-268 CNS. As to conditions: 10 µM unless noted.
Assay [10] has as its system SF-539 CNS. The conditions noted are these: 10 µM unless noted.
The subject of assay [11] is M14 melanoma. As to conditions: 10 µM unless noted.
Assay [12] deals with HCT-15 colon. The conditions noted are these: 10 µM.
For assay [13], the system named is ACHN renal. The conditions noted are these: 10 µM unless noted.
The test system of assay [14] is NCI/ADR-RES ovarian. The conditions noted are these: 10 µM unless noted.
The subject of assay [15] is T-47D breast. The conditions noted are these: 10 µM unless noted.
Assay [16] deals with MDA-MB-435 melanoma. The conditions noted are these: 10 µM unless noted.
Assay [17] concerns SW-620 colon. As to conditions: 10 µM unless noted.
The test system of assay [18] is HCT-116 colon. The conditions noted are these: 10 µM unless noted.
Assay [19] relates to KM12 colon. The conditions noted are these: 10 µM unless noted.
Assay [20] has as its system UO-31 renal. As to conditions: 10 µM unless noted.

Structures are written as SMILES. Compounds without any hit were thinned out: in the full panel of roughly 83,000, 20% have a hit.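 48-hour exposure, single concentration, 96-well plates; percent growth endpoint where 0 means no net growth. Active: below 10.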 Values without a mark were called inactive. Activity calls are given as the source filed them.

With `NC(=O)CN1C(=O)C(Cc2ccc(O)cc2)N=C(c2cccc(O)c2)c2ccccc21` (centres undefined), the growth was 80.7% [30 µM] in [1], 106% [30 µM] in [2] and 75.5% [30 µM] in assay [3].
In the case of `Cc1ccccc1/C=C/C(=O)c1cccc(OCCCCOc2cccc(C(=O)/C=C/c3ccccc3C)c2)c1`, the growth in [4] is 81.8%.
With `O=C1C(Cc2ccccc2)N=C(c2cccc(O)c2)c2ccc(Cl)cc2N1CC1CC1` (centres undefined), the growth in [1] was 94.1% [30 µM]; in [2] it was 105% [30 µM]; in [3] it was 76.3% [30 µM].
For `OCCn1cccn1`, the growth in assay [4] was 99.2%.
The same measure, in the same setting: the value for `CC12CCC(O)CC1=CCC1C2CCC2(C)C3=NN=CC3CC12` (centres undefined) was 103%.
Consider `Cc1nc(N)sc1C(=O)NCCO`, for which, in assay [4], the growth was 167%.
Consider `CCOC(=O)C1(c2ccccc2)CCN(CC(=O)c2ccc(NC(C)=O)cc2)CC1`, for which the growth in assay [5] is 107%; in [6], 112%; in [7], 110%; in assay [8] it was 102%; in assay [9], 116%; in assay [10] it was 113%. Moreover, the growth is 93.6% in assay [11]; 108% in assay [12]; 94% in [1]; 96.4% in assay [2]; 96% in assay [13]; 111% in [4]. In addition, the growth in [14] was 107%; in [15] it was 88.2%; in [16], 106%; in assay [17], 104%; in assay [3], 107%; in assay [18], 97.7%. Moreover, the growth in [19] is 112%.
Take `CCCCCN1C(=O)C(CO)N=C(c2cccc(O)c2)c2ccccc21` (centres undefined): the figures for the growth in assay [1] and in assay [2] were 81.1% [30 µM] and 91% [30 µM], respectively.
For the molecule `COc1cc(NCCCCCN=C(N)N)c2ncccc2c1`, the growth in assay [6] was 65.9%; in assay [7], 86.3%; in [8], 50.8%; in assay [9], 3.28% (active); in [10], 23.8%; in [11] it was 99.3%. For the same molecule, the growth in [12] is 99.2%; in assay [1], 89.3%; in assay [20], 83.9%; in assay [13], 105%; in assay [4] it was 18.2%; in assay [14], 104%. Further, the growth was 11.8% in assay [15]; 104% in [16]; 58.9% in [17]; -51.1% (active) in assay [3]; 6.08% (active) in assay [18]; 32.6% in assay [19].
